Reference: PubChem BioAssay (Tox21)
Results filed as inconclusive are left out. A call without a number means that no potency is given here. Activity calls are given as the source filed them. The call rests on the fitted dose curve; in most records, active means well fitted cell-killing curve with a large enough effect in the repeat runs; inconclusive means weak or mixed curves, or effect the other way; inactive means flat fitted curve, though single readings scatter.

Assay: qHTS assay to identify small molecule agonists of the androgen receptor (AR) signaling pathway in the presence of an antagonist - cell viability counter screen (AID 1259379); further: nearly all actives have a fitted effect of over 25% in size
Settings: MDA-kb2 viability, CellTiter-Fluor, 16 h; series mostly up to 92.4 µM; activity change, negative = cytotoxicity: at the top concentration
Description: National Center for Advancing Translational Sciences [NCATS]
NIH Chemical Genomics Center [NCGC]
U.S. Environmental Protection Agency [EPA]
National Institutes of Environmental Health Sciences [NIEHS]
National Toxicology Program [NTP]
U.S. Food and Drug Administration [FDA]
Androgen receptor (AR) is an important member of nuclear receptor family. Its signaling plays a critical role in AR-dependent prostate cancer and other androgen related diseases. Considerable attention has been given in the past decades to develop methods to study and screen for the environmental chemicals that have the potential to interfere with metabolic homeostasis, reproduction, developmental and behavioral functions. Therefore AR binding assay for screening against androgen agonists and antagonists can be used to identify potential endocrine disruptors.
MDA-kb2 cells (from ATCC, deposited by Wilson et al.) are human breast carcinoma cells that were stably transfected with a luciferase reporter gene under control of the MMTV promoter that contains response elements for both androgen receptor (AR) and glucocorticoid receptor (GR). This particular screening for measuring luciferase reporter gene activity using MDA-kb2 cells against Tox21 10K library compounds is a confirmation study on agonist mode screening in the presence of AR-antagonist compound (Nilutamide) at 3.0uM final concentration. The cytotoxicity of the compounds was tested in parallel by measuring the cell viability using CellTiter-Fluor assay system (Promega, Madison, WI) in the same wells.
Tox21 Assay Protocol Summary:
MDA-kb2 cells (cells cultured without CO2) were dispensed at 3,000 cells/well in 4uL of culture medium into white wall/solid-bottom 1536-well plates (Corning Life Sciences, Corning, NY) using a Multidrop Combi (Thermo Fisher Scientific Inc., Waltham, MA) dispenser. The assay plates were incubated at 37C and 0% CO2 for 5hr. One uL of 3.0uM (final concentration) Nilutamide or assay buffer was added using two separate tips of Flying Reagent Dispenser (FRD, Aurora Discovery, San Diego, CA). Then 23nL of compounds dissolved in DMSO at 15 concentrations and positive controls were transferred to the assay plates using a Pintool station (Wako, San Diego, CA). The assay plates were incubated at 37C and 0% CO2 for 16 hr. After 15hr incubation at 37C, 1uL/well CellTiter-Fluor reagent (Promega Corporation) was added to each well of the assay plates using FRD. After 1hr incubation at 37C and 0% CO2, the fluorescence signal was measured using a ViewLux plate reader (PerkinElmer, Shelton, CT).
Potency means the concentration at half of the fitted maximal effect.

| SMILES | Potency | activity change, negative = cytotoxicity |
| --- | --- | --- |
| O=C(NC(=O)c1c(F)cccc1F)Nc1ccc(Cl)cc1 | inactive |  |
| COc1ccc(C=O)cc1 | inactive |  |
| Nc1ccc(-c2ccc(N)c(N)c2)cc1N |  | -2.18% (inactive) |
| CC(C)Oc1cc(-n2nc(C(C)(C)C)oc2=O)c(Cl)cc1Cl | inactive |  |
| CC(C)C(=O)OCC(C)(C)C(OC(=O)C(C)C)C(C)C (stereo not given) | inactive |  |
| C=CCc1ccc(OC)cc1 | inactive |  |
| Nc1c(Cl)cc([N+](=O)[O-])cc1Cl |  | -8.52% (inactive) |
| C=C(C)C(=O)OCC1CO1 (stereo not given) | inactive |  |
| O=c1oc2ccccc2c(O)c1C(CC(O)c1ccc(-c2ccc(Br)cc2)cc1)c1ccccc1 (stereo not given) | inactive |  |
| c1ccc(P(c2ccccc2)c2ccccc2)cc1 | inactive |  |
| CC(C)=CC1C(C(=O)OCc2coc(Cc3ccccc3)c2)C1(C)C (stereo not given) | inactive |  |
| CCCCCCCCC(=O)NCc1ccc(O)c(OC)c1 | inactive |  |
| CC(C)(C)c1ccccc1O | inactive |  |
| CN(C)C(=O)Nc1ccc(Cl)cc1 | inactive |  |
| CCCCCCCCOC(=O)c1ccccc1C(=O)OCCCCCCCC | inactive |  |
| Nc1ccc(-c2ccccc2)cc1 | inactive |  |
| S=C1NCCN1 | inactive |  |
| CC(O)CCO (stereo not given) | inactive |  |
| O=C1C=CC(=O)C=C1 | inactive |  |
| CCN(CC)C(=O)SCc1ccc(Cl)cc1 | inactive |  |

| SMILES | Potency | activity change, negative = cytotoxicity |
| --- | --- | --- |
| CC(C)c1ccc(CO)cc1 | inactive |  |
| c1nc[nH]n1 | inactive |  |
| C#CCOS(=O)OC1CCCCC1Oc1ccc(C(C)(C)C)cc1 (stereo not given) | 5.45 µM (active) |  |
| CCCCCc1cc(O)cc(O)c1 |  | -6.26% (inactive) |
| O=C(CCl)c1ccccc1 |  | 0.704% (inactive) |
| Oc1c(Cl)c(Cl)c(Cl)c(Cl)c1Cl |  | 2.33% [at 42.5 µM] (inactive) |
| O=S(=O)(Oc1ccc(Cl)cc1)c1ccc(Cl)cc1 | inactive |  |
| CCN(CC)C(=O)/C(Cl)=C(\C)OP(=O)(OC)OC | inactive |  |
| CC(C)(OOC(C)(C)c1ccccc1)c1ccccc1 | inactive |  |
| Nc1ccc(Cl)c(Cl)c1 | inactive |  |
| Clc1nc(Cl)nc(Cl)n1 | inactive |  |
| CC1(C)C(C=C(Cl)Cl)C1C(=O)OC(C#N)c1cccc(Oc2ccccc2)c1 (stereo not given) | inactive |  |
| C[C@]12CCC(=O)C(O)=C1CC[C@@H]1[C@@H]2CC[C@]2(C)C(=O)CC[C@@H]12 | inactive |  |
| Cc1ccccc1[N+](=O)[O-] | inactive |  |
| N#CC(Br)Br |  | 0.496% (inactive) |
| CCCCN(CCCC)N=O | inactive |  |
| CCCCCCCCCCCOC(=O)c1ccccc1C(=O)OCCCCCCCCCCC | inactive |  |
| N#Cc1cc(Br)c(O)c(Br)c1 |  | -3.03% (inactive) |
| Oc1ccc(-c2ccccc2)cc1 | inactive |  |
| N[C@@H](Cc1ccc(N(CCCl)CCCl)cc1)C(=O)O | inactive |  |
